Measurements taken from ChEMBL document CHEMBL3988442, “University of Dundee, Small-Polar-MMV Screening Library” (2021).
For some assays here: Entries with a potency or affinity are not part of this list.

Columns and labels:
Design in all cases: scale not given: direction of the effect not stated beside the values
[1] = biological target: Protein translocase subunit SecA (Escherichia coli (strain K12)) (UniProt P10408); experiment: Assay to Identify E. coli SecA ATPase Inhibitors; format: functional; conditions: 30 µM
Sequence of Protein translocase subunit SecA (Escherichia coli (strain K12)) (P10408 whole entry): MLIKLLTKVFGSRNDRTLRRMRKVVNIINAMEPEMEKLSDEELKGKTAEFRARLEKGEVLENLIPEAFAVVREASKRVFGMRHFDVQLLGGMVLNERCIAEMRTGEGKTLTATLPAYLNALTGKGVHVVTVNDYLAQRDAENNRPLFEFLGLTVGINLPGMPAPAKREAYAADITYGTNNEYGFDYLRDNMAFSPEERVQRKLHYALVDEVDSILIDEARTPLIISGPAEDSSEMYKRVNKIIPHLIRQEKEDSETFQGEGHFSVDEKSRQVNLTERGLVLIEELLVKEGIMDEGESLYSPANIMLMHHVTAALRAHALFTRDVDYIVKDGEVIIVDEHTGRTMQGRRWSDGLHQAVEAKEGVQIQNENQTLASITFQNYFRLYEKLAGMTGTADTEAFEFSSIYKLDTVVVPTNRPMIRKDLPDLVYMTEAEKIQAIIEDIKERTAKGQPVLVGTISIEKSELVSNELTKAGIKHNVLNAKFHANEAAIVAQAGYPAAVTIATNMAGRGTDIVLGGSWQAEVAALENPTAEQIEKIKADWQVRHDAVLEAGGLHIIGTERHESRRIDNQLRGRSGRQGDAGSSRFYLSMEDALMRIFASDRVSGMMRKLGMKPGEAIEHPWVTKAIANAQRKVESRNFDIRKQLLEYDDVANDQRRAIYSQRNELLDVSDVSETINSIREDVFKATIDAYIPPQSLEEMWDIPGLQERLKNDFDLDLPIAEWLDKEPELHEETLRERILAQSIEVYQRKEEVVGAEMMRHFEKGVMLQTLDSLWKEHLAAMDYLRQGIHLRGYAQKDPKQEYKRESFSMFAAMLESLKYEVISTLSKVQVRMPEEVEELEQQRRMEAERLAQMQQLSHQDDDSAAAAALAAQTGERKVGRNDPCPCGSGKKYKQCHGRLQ

[2] = biological target: T1, Ubiquitin-activating enzyme e1, putative (Leishmania donovani (strain BPK282A1)) (UniProt E9BSI1); experiment: Leishmania donovani Ubiquitin Activating Enzyme (LdE1); format: functional; conditions: 30 µM
T1 sequence (whole entry): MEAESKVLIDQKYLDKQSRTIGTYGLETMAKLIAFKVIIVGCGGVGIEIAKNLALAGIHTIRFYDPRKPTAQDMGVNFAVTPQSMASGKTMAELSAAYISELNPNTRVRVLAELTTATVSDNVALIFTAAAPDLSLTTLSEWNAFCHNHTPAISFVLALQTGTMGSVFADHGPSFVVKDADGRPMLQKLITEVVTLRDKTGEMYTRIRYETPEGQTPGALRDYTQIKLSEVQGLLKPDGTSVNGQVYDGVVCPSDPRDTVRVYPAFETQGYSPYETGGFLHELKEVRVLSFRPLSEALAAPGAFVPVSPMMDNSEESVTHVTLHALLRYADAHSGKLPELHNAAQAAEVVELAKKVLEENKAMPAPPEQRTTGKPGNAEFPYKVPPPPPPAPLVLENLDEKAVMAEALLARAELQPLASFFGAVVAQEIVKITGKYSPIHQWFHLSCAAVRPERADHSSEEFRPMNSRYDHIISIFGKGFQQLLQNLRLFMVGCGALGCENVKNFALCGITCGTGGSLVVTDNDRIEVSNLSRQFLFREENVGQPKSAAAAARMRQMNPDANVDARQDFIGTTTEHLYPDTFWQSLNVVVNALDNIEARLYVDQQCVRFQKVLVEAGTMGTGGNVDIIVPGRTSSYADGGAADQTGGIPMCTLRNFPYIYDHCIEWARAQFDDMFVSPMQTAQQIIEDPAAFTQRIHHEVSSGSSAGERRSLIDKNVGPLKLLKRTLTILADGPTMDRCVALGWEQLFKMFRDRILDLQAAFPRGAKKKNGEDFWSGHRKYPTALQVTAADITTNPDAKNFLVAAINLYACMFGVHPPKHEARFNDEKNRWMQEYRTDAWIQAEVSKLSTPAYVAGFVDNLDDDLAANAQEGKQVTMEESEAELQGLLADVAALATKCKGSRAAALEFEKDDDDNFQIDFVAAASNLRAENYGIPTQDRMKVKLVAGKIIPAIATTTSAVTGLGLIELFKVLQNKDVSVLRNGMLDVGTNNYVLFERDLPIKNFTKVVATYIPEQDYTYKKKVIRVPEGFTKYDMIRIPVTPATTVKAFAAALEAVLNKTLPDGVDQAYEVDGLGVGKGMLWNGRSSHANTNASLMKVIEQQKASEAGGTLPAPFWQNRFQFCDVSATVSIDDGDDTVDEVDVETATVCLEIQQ

[3] = biological target: AMP-activated protein kinase, AMPK (Homo sapiens) (UniProt P54646+O43741+P54619+Q9UGJ0+Q9Y478+Q13131+Q9UGI9); experiment: AMP-dependent Kinase enzyme assay. An in vitro enzyme assay that detects ADP turnover that is directly proportional to AMPK activity. This uses naive AMPK that is activated during the assay with MK-8722; format: functional; conditions: 30 µM
[4] = biological target: Sialic acid-binding Ig-like lectin 9 (Homo sapiens) (UniProt Q9Y336); experiment: Hs-Siglec9 ALPHAscreen SOP 20170721; conditions: 10 µM
Sequence of Sialic acid-binding Ig-like lectin 9 (Homo sapiens) (Q9Y336 whole entry): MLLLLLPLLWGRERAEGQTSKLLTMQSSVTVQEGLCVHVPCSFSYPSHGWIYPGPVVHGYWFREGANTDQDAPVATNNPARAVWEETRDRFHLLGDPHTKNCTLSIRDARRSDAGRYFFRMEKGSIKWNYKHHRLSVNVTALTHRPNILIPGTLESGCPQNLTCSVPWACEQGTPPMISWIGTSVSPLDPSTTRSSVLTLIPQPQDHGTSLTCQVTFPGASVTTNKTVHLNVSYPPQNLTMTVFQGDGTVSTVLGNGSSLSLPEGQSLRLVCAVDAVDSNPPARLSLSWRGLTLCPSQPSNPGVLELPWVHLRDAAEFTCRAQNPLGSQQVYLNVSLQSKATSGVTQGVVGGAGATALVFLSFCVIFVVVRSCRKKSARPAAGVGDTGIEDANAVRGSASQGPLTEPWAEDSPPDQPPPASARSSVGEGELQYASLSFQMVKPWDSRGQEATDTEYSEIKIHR

Trypanosoma cruzi = experiment: Trypanosoma cruzi phosphomannomutase and mannose-1-phosphate guanylyltransferase assay; format: functional; conditions: 10 µM
[5] = biological target: T2, Arginase-2, mitochondrial (Homo sapiens) (UniProt P78540); experiment: in vitro enzyme assay to detect the production of urea directly proportional to the activity of Arginase II; format: functional; conditions: 33.3 µM; also: in the data most compounds retested in dose-response had high values
T2 sequence (whole entry): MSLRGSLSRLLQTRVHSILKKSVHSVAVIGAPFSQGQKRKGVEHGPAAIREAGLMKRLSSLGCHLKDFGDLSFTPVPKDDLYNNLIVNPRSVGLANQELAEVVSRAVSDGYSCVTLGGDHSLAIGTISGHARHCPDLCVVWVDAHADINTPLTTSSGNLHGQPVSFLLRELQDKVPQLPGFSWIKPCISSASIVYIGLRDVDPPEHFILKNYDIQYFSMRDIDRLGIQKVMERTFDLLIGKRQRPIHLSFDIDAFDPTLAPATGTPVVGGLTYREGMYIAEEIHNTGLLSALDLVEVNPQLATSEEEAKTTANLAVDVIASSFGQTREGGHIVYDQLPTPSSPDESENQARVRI

[6] = biological target: T3, Proteasome subunit beta (Trypanosoma cruzi) (UniProt O96673); experiment: Trypanosoma cruzi proteasome chymotrypsin-like activity (TcProtChymo) assay.; also: in the data most compounds retested in dose-response had high values; format: functional; conditions: 9.37 µM
T3 sequence (whole entry): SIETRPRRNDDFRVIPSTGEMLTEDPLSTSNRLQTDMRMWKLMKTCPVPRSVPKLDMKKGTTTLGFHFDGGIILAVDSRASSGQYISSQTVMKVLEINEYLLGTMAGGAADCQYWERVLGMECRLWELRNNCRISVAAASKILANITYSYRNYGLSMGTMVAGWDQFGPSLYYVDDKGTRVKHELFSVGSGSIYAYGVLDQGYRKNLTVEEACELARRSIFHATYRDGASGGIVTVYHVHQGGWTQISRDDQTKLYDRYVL

Homo sapiens = species: Homo sapiens; experiment: To identify inhibition of the IFN signalling (Jak-Stat) pathway via expression of an eGFP reporter gene under the control of an IFN-stimulated response element (ISRE) containing MxA promoter.; format: functional; conditions: 30 µM
[7] = biological target: T4, Tyrosyl-tRNA synthetase, putative (Trypanosoma cruzi (strain CL Brener)) (UniProt Q4DSP6); experiment: Trypanosoma cruzi tyrosyl tRNA synthetase (TcYRS) _High Tyrosine SOP; format: functional; conditions: 30 µM; also: in the data most compounds retested in dose-response had high values
T4 sequence (whole entry): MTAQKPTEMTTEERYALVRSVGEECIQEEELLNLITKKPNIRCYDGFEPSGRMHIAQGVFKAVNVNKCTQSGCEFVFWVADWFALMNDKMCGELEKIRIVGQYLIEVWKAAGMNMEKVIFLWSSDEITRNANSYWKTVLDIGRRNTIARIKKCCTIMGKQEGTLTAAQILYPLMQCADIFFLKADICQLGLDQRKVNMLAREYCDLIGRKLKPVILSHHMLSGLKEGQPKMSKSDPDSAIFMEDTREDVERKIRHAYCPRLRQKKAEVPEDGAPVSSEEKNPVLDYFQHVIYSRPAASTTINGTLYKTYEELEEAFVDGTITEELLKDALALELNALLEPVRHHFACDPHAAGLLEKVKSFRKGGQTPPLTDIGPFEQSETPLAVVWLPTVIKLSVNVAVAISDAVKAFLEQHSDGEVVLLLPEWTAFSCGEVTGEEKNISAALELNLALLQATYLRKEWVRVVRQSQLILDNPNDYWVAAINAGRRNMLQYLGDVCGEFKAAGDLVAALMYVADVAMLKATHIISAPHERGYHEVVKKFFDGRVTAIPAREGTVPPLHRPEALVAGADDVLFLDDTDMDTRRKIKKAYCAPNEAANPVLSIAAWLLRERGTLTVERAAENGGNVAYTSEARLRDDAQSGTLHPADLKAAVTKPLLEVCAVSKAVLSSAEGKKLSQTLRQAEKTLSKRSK

[8] = biological target: T4, Tyrosyl-tRNA synthetase, putative (Trypanosoma cruzi (strain CL Brener)); experiment: Trypanosoma cruzi tyrosyl tRNA synthetase (TcYRS) SOP; format: functional; conditions: 30 µM
[9] = biological target: Chromo domain-containing protein 1 (Saccharomyces cerevisiae (strain ATCC 204508 / S288c) (Baker's yeast)) (UniProt P32657); experiment: ScCHD-1 Enzyme Inhibition Assay; format: functional; conditions: 30 µM; also: in the data most compounds retested in dose-response had high values
Sequence of Chromo domain-containing protein 1 (Saccharomyces cerevisiae (strain ATCC 204508 / S288c) (Baker's yeast)) (P32657 whole entry, the tested form may be a part): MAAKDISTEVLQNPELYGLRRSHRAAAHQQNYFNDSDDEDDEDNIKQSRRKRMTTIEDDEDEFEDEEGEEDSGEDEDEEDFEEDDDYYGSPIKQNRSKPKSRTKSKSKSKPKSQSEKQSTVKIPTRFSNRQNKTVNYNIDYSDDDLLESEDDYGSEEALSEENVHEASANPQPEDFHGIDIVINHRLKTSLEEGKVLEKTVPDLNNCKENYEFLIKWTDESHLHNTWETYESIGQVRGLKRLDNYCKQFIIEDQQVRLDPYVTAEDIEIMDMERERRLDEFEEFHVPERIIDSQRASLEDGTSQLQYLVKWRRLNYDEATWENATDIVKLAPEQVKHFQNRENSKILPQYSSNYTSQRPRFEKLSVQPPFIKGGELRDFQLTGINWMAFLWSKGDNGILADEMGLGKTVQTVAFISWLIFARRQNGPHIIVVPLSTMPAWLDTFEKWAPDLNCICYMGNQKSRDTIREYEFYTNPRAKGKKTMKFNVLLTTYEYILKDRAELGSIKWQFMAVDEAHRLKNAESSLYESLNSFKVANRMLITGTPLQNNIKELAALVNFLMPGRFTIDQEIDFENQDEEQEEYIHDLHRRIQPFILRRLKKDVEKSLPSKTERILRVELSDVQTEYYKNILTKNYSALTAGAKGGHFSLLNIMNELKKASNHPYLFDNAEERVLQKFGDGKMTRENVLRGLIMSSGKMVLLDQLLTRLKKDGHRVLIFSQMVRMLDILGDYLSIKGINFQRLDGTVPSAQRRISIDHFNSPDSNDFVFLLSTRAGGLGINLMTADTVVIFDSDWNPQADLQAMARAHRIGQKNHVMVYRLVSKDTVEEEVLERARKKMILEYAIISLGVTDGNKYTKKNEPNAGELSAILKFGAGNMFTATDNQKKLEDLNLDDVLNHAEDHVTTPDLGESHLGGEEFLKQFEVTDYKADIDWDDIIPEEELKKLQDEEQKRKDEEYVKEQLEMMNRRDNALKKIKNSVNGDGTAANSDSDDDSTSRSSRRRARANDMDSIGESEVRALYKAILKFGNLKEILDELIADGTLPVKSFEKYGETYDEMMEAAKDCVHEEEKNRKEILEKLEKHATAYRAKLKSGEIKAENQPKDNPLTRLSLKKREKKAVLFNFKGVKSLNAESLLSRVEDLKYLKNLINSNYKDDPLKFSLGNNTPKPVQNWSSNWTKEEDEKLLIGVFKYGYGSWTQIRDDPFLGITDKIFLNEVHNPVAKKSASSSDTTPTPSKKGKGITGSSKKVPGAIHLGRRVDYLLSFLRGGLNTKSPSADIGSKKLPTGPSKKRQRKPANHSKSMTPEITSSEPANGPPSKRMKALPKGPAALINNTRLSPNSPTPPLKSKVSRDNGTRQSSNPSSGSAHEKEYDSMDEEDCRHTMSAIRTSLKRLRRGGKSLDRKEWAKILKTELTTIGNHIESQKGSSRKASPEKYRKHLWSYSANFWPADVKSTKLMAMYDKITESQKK

SMILES | Percent Effect [1] | Percent Effect [2] | Percent Effect [3] | Percent Effect [4] | Percent Effect (Trypanosoma cruzi) | Percent Effect [5] | Percent Effect [6] | Percent Effect (Homo sapiens) | Percent Effect [7] | Percent Effect [8] | Percent Effect [9]
CC(C(=O)NCCN1CCCCCC1)n1cncn1 (configuration not stated) | -5.19% | 13.2% | -5.03% | 2.07% | 4.76% | 1.8% | 3.98% | -5.88% | 4.43% | 13.6% | -5.88%
COc1ccc(NC(=O)c2ccc(-n3ncc(C#N)c3N)cc2)cn1 | -3.59% | 10.1% | 0.744% | 15.3% | -3.68% | -4.94% | 0.901% | 8.55% | 4.43% | 8.86% | -4.68%
Cc1cccc(-n2c(C)cc(C(=O)N3CCn4c(C)nnc4C3)c2C)c1 | -3.26% | 10.5% | -12.3% | 9.36% | 2.15% | -3.6% | 7.19% | 3.33% | 11.3% | 16.1% | -0.518%
Cc1cc(C)nc(Nc2cccc(C3CCCN(C)C3)n2)n1 (configuration not stated) | -4.27% | 1.35% | 9.63% | -3.78% | 2.77% | -3.94% | 4.68% | -3.42% | 2.15% | 6.49% | -16.2%
CC(C)Nc1ccc2nc(C3CCN(C(C)C)CC3)nn2c1 | -0.345% | 8.11% | -95.9% | -2.89% | 3.91% | 26.2% | 8.54% | 7.24% | 10.9% | 8.54% | -1.81%
COc1ccc(CNC2CCCN(Cc3noc(C)n3)C2)cc1F (configuration not stated) | -10.4% | 10.4% | 0.711% | 4.31% | -5.06% | -3.2% | -1.01% | 32.5% | 0.971% | -2.44% | -5.61%
COc1ccc(C)cc1CSCCn1nc2ccccn2c1=O | -4.01% | 20.8% | -1.24% | -10.9% | 4.6% | -1.47% | 12.7% | 11.9% | 3.81% | 21.2% | -22.4%
O=C(NCCCn1ccnc1)N1CCCC1c1ccncc1 (configuration not stated) | -1.66% | -2.67% | -1.97% | -2.62% | -5.36% | 1.56% | -1.57% | -1.17% | -0.546% | 1.24% | 5.86%
CN(C)Cc1nc(C(C)(C)NC(=O)C2CC(=O)N(CC3CC3)C2)no1 (configuration not stated) | -8.14% | 5.41% | 0.168% | 2.33% | -3.44% | 3.14% | -3.77% | 22.2% | 1.98% | 1.22% | 4.96%
c1cnnc(NCC2CN(CCN3CCCCC3)CCO2)c1 (configuration not stated) | -2.02% | -7.79% | 5.05% | 6.18% | 9.74% | -3.56% | 1.01% | -18.9% | 0.971% | 7.32% | -2.7%
CSc1cccc(CNC(=O)C2CC(=O)N(CCN(C)C)C2)c1 (configuration not stated) | 0.794% | 5.33% | -10.1% | 4.4% | -2.82% | 1.56% | 15.7% | 9.77% | 4.92% | 13.6% | -3.47%
CC(C)CN1C[C@H]2CCN(c3ncccn3)CC[C@H]2S1(=O)=O | -1.59% | 20.8% | -1.01% | 12.2% | 6.39% | -15.2% | 15% | -0.732% | 6.45% | 13.6% | 118%
Cc1cc(C2CCCN(C(=O)c3ccc(C)[nH]c3=O)C2)n[nH]1 (configuration not stated) | 1.38% | 0% | -0.306% | 6.13% | -1.04% | -0.401% | 1.08% | -7.96% | 3.45% | -1.24% | 4.03%
Cc1ccc(CN2CC[C@H]3C[C@@H](c4nc(C5CC5)cs4)O[C@@H]3C2)o1 | -2.45% | 2.6% | 0.23% | 10% | 10.1% | -48.3% | 16.3% | 36.5% | 10.8% | 16.1% | -1.64%
O=C(O)c1csc(S(=O)(=O)N2CCCc3ccc(F)cc32)c1 | -6.97% | -2.67% | -4.41% | 4.48% | 0.682% | 0% | 6.1% | 8.48% | -13.7% | -13.6% | -5.31%
CN(Cc1cnn(C)c1)C(=O)NC1CCC(O)CC1 (configuration not stated) | -2.67% | 4.17% | -6.32% | 15.8% | 2.82% | 9.71% | 13% | -3.51% | 0% | 2.56% | -2.95%
Cn1c(C2CC2)nc2c1CCN(CC(=O)Nc1nncs1)C2 | -2.25% | -2.6% | 0.616% | 7.43% | -2.06% | -11.4% | 3.72% | -9.48% | 4.85% | 7.32% | -5.21%
Cc1cc(C)c2nc(CN3CCCC(c4cc[nH]n4)C3)cc(O)c2c1 (configuration not stated) | -1.83% | 0% | 3.31% | -3.01% | -3.28% | 0% | 8.62% | 23.3% | 3.7% | 14.6% | -5.03%
Cc1nc(C)n(CC2CCCCN2Cc2ncc(C(C)(C)C)o2)n1 (configuration not stated) | -2.22% | 31.2% | -8% | -3.37% | 5.62% | -2.13% | 19.1% | 10.5% | 7.77% | 24.4% | -10.7%
O=C(NCCNc1ncccn1)N(Cc1ccc(F)cc1F)C1CC1 | -3.52% | 10.1% | -4.4% | 16.9% | -2.36% | 1.52% | -3.03% | 8.99% | 2.46% | 8.86% | -3.1%
CCC1=N[C@@]2(CC[C@@H]3CN(C(=O)NC(C)C)C[C@@H]32)C(=O)N1C | -5.93% | 18.9% | -5.97% | 2.32% | 3.12% | 2.92% | 10.9% | 1.5% | 3.96% | 18.3% | -6.51%
Cn1nc(C#N)c2c1CN(C(=O)c1cccnc1)CCC2 | -4.61% | 2.6% | -0.491% | -7% | -2.66% | -1.94% | 3.13% | 6.32% | -2.12% | -6.41% | -0.821%
